Assay results from PubChem BioAssay (NCI).
About 83,000 compounds went through this panel and 20% of them were active in at least one assay; those are over-represented in the sample as a whole.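 Results are percent growth after 48 hours of single-concentration exposure. 100 means growth as in untreated cells, lower positive values show inhibition; negative values down to -100 show cell death.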 A number with no mark means an inactive call. Activity calls are given as the source filed them.

What follows are compounds tested on HOP-92 NSCLC (assay: NCI-60 one-dose screen, 48 h (100 = growth as untreated, 0 = no growth, -100 = all killed)). Conditions: 10 µM.
Protocol: Growth inhibition of the HOP-92 human Non-Small Cell Lung tumor cell line is measured as a screen for anti-cancer activity. Cells are grown in 96 well plates and exposed to the test compound for 48 hours. Compounds are tested at a single concentration, which is 10^-5 M for most compounds. The reported endpoint is percent growth (GI% or GIPRCNT), where numbers from 0 - 100% represent growth inhibition, and numbers from -100% - 0 represent cell death. For example, a value of 40 represents 60% growth inhibition. A value of 0 means no net growth occurred over the course of the experiment. A value of -40 indicates 40% of cells at the beginning of the experiment died by the end of the experiment. A value of -100 means all cells are dead at the end of the experiment.
NCI-60 Human Tumor Cell Lines Screen was performed using the standard one-dose NCI protocol, which is described in more detail at https://dtp.cancer.gov/discovery_development/nci-60/default.htm.
Compounds with GIPRCNT values below 10 were considered active. Activity score was based on GIPRCNT using the following formula: […]
Score is 0 for GIPRCNT values of 100 or above, 50 for GIPRCNT values of 0, and 100 for GIPRCNT values of -100.
Work on `CC(=O)N[C@H](C(=O)N[C@@H](CCCNC(=N)N)C(=O)N[C@@H](CCCCN)C(=O)N[C@@H](CCCNC(=N)N)C(=O)N[C@]1(C)CCC/C=C\CCC[C@@](C)(C(=O)N[C@@H](CC(C)C)C(=O)N[C@@H](CC(C)C)C(=O)N[C@@H](CCC(N)=O)C(=O)N[C@@H](CCC(=O)O)C(=O)N[C@@H](CCCNC(=N)N)C(=O)N[C@@H](CCC(=O)O)C(=O)N[C@@H](CC(C)C)C(=O)N[C@H](C(=O)N[C@@H](CCC(=O)O)C(N)=O)C(C)C)NC(=O)[C@H](CCCNC(=N)N)NC(=O)[C@H](CC(C)C)NC1=O)C(C)C` yielded a growth of 115%. For `NC(=O)c1cccc(-n2ccc3cc(NC(=O)Nc4ccc(Cl)c(C(F)(F)F)c4)ccc32)n1`, the growth was 97.6%. For `COc1cc(NC(=O)C2=C(N3CCOCC3)/C(=C/c3ccc(Cl)cc3)CC2)cc(OC)c1OC`, the growth was 65.3%. Compound `O=C1c2ccccc2C(=O)c2c1ccc(C(Br)Br)c2[N+](=O)[O-]` has a growth of 38.8%. `C=C(NC(=O)C(=C)NC(=O)c1csc(C2=NC3c4csc(n4)C4NC(=O)c5csc(n5)C(C(C)(O)C(C)O)NC(=O)C5CSC(=N5)C(=CC)NC(=O)C(C(C)O)NC(=O)c5csc(n5)C3(CC2)NC(=O)C(C)NC(=O)C(=C)NC(=O)C(C)NC(=O)C(C(C)CC)NC2C=Cc3c(C(C)O)cc(nc3C2O)C(=O)OC4C)n1)C(N)=O` (stereo not given) gave a growth of 16.2%. For `COc1ccc(/C=C/c2nnc(/C=C/c3ccc(OC)c(OC)c3)o2)cc1OC`, the growth was 20.4%. `CCOC(=O)c1cc(C(=O)c2ccc(OC)c(OC)c2)n2c1ccc1ccc3cccnc3c12` gave a growth of 18.9%. Work on `OCC1OC2C(NC(=S)N2c2ccccc2)C(O)C1O` (stereo not given) yielded a growth of 90.5%. `COc1ccc2nc(-c3ccc(Cl)cc3)cc(-c3nnc(SC/C(=N\O)c4ccccc4)n3-c3ccccc3)c2c1` gave a growth of 95.4%. `O=C(CCn1cnc2c(cc(-c3ccccc3)n2-c2ccccc2)c1=O)Nc1ccc(F)cc1` was tested, and the growth was 34.2%. `COc1cc(CNC(=O)C2CSC3(C)c4ccccc4C(=O)N23)cc(OC)c1OC` (stereo not given) was tested, and the growth was 88.4%. In the case of `CC(=O)OC1CC2C(C)(C)CCC[C@]2(C)C2=C1C(O)=C(C(C)C)C(=O)C2=O` (stereo not given in full), the growth is reported as -79.2% (active). Work on `CC(C)N(CCOc1cccc(-c2nc3sccn3c2-c2ccnc(S(C)(=O)=O)n2)c1)C(C)C` yielded a growth of 43.5%. In the case of `CNC(=O)c1c(I)c(NC(C)=O)c(I)c(C(=O)O)c1I`, the growth is reported as 92.7%. For `Cc1c(C(N)=O)sc2c1c(=O)n(Cc1ccccc1)c1nnc(-c3ccc(Br)cc3)n21`, the growth was 43.4%. Compound `CC(C)(C)OC(=O)CN1CCc2c(sc3ncnc(N/N=C/c4cccc5ccccc45)c23)C1` has a growth of 54.9%. Work on `CCOC(=O)c1cc(C(=O)c2cc(OC)cc(OC)c2)n2ncc3ccccc3c12` yielded a growth of 32.4%. `CC(CN(C)C)Oc1ccc(OC(C)CN(C)C)c2c1C(=O)c1ccccc1C2=O` (stereo not given) gave a growth of 49.1%. Compound `C=CCSC(CC)(CC)C(=O)NC` has a growth of 106%. With `Cc1cn(-c2cccc(NC(=O)c3ccc(C)c(Nc4nccc(-c5cccnc5)n4)c3)c2)cn1` the growth was -13% (active). `COc1ccc(/C=C2\CCCC3=C2N=C2SC(C)=CN2C3c2ccc(OC)cc2)cc1` (stereo not given) was tested, and the growth was 93.8%. Compound `Cc1cc(Br)nnc1Br` has a growth of 128%. Work on `CCn1c(CSc2nc3ccccc3c(=O)n2CCc2ccccc2)n[nH]c1=S` yielded a growth of 85.9%. `OC[C@H]1OC([S-])[C@H](O)[C@@H](O)[C@@H]1O.[Au+]` (stereo not given in full) showed a growth of 75.6%. Compound `O=c1oc2c(cc1-c1ccc(F)cc1)C(O)Oc1ccccc1-2` (stereo not given) has a growth of 48.8%. `O=C(Nc1ccc(OCc2nnc(-c3ccc(Cl)cc3)o2)c(F)c1)Nc1ccc(Cl)c(C(F)(F)F)c1` was tested, and the growth was -19.3% (active). `COc1cc(-c2nn(-c3cccc(NC(=O)NCCNS(=O)(=O)c4ccc(Cl)cc4)c3)cc2-c2ccncc2)ccc1Cl` was tested, and the growth was -3.88% (active). `CC(=O)[C@H]1CC[C@]2(C)[C@@H]1CC[C@@H]1[C@@]3(C)CC(CCC#N)(CCC#N)C(=O)C(C)(C)[C@@H]3CC[C@]12C` was tested, and the growth was 105%. Work on `CCOC(=O)c1cc(C(=O)c2cc(OC)c(OC)c(OC)c2)n2ccc(-c3cc[n+](CC(=O)c4cc(OC)c(OC)c(OC)c4)cc3)cc12` yielded a growth of 46.2%. `O=C(Nc1ccc(OS(=O)(=O)c2ccccc2)cc1)C1CCCCC1` was tested, and the growth was 98.5%. For `CN(C)CCCOc1ccc(OCCCN(C)C)c2c1C(=O)c1ccccc1C2=O`, the growth was -0.93% (active). `CN(C)CCN(Cc1ccccc1)c1ccc2ccccc2n1` showed a growth of 75.6%. `Cc1ccc(C(C)C)c(O)c1NC(=O)OC(C)C` showed a growth of 75.7%. With `COc1cc(C(=O)/C=C/c2c[nH]c3ccccc23)cc(OC)c1OC` the growth was 39.2%. `COc1cc(C2CC(c3ccc4c(c3)OCO4)=NN2c2ccccc2)cc(OC)c1OC` (stereo not given) showed a growth of 84.1%. Compound `O=C1Cc2cc(CCN3CCN(c4nsc5ccccc45)CC3)c(Cl)cc2N1` has a growth of 64.9%. For `O=C(/C=C/c1cccc(B(O)O)c1)c1cccc(B(O)O)c1`, the growth was 69.6%. `COc1ccc(NC(=O)C2CC3C=CC2C3)c([N+](=O)[O-])c1` (stereo not given) gave a growth of 81.9%. `CC(C)(C)OC(=O)N1CCc2c(sc3ncnc(N/N=C/c4ccc(Br)cc4)c23)C1` gave a growth of 94.4%. `COc1ccc(-c2cc(-c3ccccc3)nc(SCCCC(=O)NO)n2)cc1` was tested, and the growth was -13.4% (active).
